The full list was thinned out, with hits kept by preference.
HT1080 IDH1KD tx – HT-1080 IDH1 knockdown cell toxicity (counter line). HT-1080 IDH1 knockdown viability, ATP luminescence, 48 h. Potency, µM (top dose mostly 46.1 µM), for inactives: at the top dose activity, negative = toxicity, hits mostly cytotoxic. hit rate 2% among 360,000. AID 686971;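 also: potency is read from the fitted curve at half-maximal effect; 0% = DMSO wells and -100% = cell-free medium wells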
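HT-1080-IDH1KD cells (IDH1 knocked down), 750/well in RPMI with 5% FBS, treated with compound 48 h at 37 degrees C. Viability by CellTiter-Glo luminescence, normalised to DMSO and no-cell wells; concentration-response curves classed.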
IL1B secr inh – inflammasome signaling inhibition, IL-1 beta readout; hit rate 4.7% among 360,000; AID 743279; THP-1 LPS/ATP IL-1B secretion, AlphaLISA, 16 h; hits give low values; activity change, % at 57.5 µM; in the data active = activity change below about -50%; inconclusive = mostly about -30% to -49%
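THP-1 cells pretreated 1 hr with compounds (up to 57.5 uM final), then stimulated with LPS (250 ng/mL final) plus ATP (1.25 mM final); secreted IL-1B measured by AlphaLISA after 16 hr, decreased signal indicating inhibition.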
DT40 TDP1 CPT – DT40-hTDP1 cell growth loss with CPT; chicken DT40 Tdp1-/-;hTDP1 cells + 20 nM CPT, ATP luminescence, 48 h; Potency, µM (top dose mostly 46.2 µM), for inactives: top-dose activity change, negative = growth inhibition, actives largely listed as inhibitors; hit rate 12% among 420,000; also: potency is read from the fitted curve at half-maximal effect; nearly all actives have a fitted effect of over 55% in size
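Chicken DT40 Tdp1-/- cells complemented with human TDP1, 400 cells/well, exposed to compounds plus 20 nM camptothecin for at least 48 h at 37 C; viability read as ATP content by CellTiter-Glo luminescence.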
DT40 TDP1 no CPT – qHTS for Inhibitors of human tyrosyl-DNA phosphodiesterase 1 (TDP1): qHTS in cells in absence of CPT. Potency, µM (highest dose often 46.2 µM), without a hit: at the top dose activity change, negative = growth inhibition, actives largely listed as inhibitors. hit rate 15% among 420,000. DT40 Tdp1-/- hTDP1 cells, no CPT, ATP luminescence, 48 h; also: potency is read from the fitted curve at half-maximal effect; nearly all actives have a fitted effect of over 55% in size
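Chicken DT40 Tdp1-/- cells complemented with human TDP1, screened without camptothecin (DMSO vehicle only), 400 cells/well. Compounds pin-transferred, cells incubated at 37 °C for at least 48 hr. Growth read as ATP-dependent luminescence (CellTiter-Glo, 30 min at RT).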
HT1080NT lethal – kills 2HG-producing HT-1080-NT fibrosarcoma cells | HT-1080-NT fibrosarcoma viability, CellTiter-Glo ATP luminescence, 48 h | Potency, µM (series often up to 46.1 µM), for the others: at the top dose activity, negative = less viability, usual class: cytotoxic | hit rate 1.6% among 360,000 | AID 686970;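 also: NT is the 2HG producing partner of a matched IDH1 knockdown line; potency is read from the fitted curve at half-maximal effect; 0% = DMSO-treated cells and -100% = media-only wells without cells; nearly all actives have a fitted effect of over 55% in size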
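Luminescent CellTiter-Glo readout after 48 hours of compound exposure at 37 degrees C defined viability of HT-1080-NT cells. Activity was normalized to DMSO wells and cell-free media wells; concentration-response curves were fitted and assigned curve classes.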
12-LOX inh – ALOX12 (human) lipoxygenase inhibition; P18054; purified 12hLO, xylenol orange hydroperoxide absorbance; Potency, µM (doses to about 108 µM), for inactives: at the top dose activity change, negative = inhibition, actives largely listed as inhibitors; hit rate 1.1% among 580,000; AID 1671190; also: potency is read from the fitted curve at half-maximal effect
Target sequence (P18054 whole entry, looked up): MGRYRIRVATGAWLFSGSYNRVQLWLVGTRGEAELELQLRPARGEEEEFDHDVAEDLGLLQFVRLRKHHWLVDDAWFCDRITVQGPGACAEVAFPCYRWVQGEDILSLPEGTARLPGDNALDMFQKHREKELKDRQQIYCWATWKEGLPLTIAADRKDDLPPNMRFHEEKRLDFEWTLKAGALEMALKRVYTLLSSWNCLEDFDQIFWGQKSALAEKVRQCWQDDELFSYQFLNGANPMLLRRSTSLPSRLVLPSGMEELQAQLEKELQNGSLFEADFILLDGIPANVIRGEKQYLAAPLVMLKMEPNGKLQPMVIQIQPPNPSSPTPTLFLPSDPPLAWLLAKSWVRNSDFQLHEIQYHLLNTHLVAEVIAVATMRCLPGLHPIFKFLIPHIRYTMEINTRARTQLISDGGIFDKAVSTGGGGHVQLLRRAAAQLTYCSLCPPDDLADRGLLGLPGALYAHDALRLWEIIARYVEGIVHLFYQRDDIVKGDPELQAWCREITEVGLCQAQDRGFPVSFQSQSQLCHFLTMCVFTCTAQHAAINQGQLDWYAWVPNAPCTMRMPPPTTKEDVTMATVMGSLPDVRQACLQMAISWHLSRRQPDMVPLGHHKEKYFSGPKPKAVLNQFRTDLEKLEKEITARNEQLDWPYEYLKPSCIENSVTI
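Hydroperoxide product was detected by ferrous iron/xylenol orange as the 573 to 405 nm absorbance ratio. Arachidonic acid at 40 uM (final) was turned over for 30 min at room temperature by 150 nM human 12hLO, pH 7.0 Hepes buffer, after 15 min compound preincubation.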
An asterisk follows results filed as active; ? = inconclusive; / = no result shown; [ ] = remark or other dose. Unless noted, calls follow the shape of the dose curve; as a rule, active = well fitted curve in the direction sought with a large enough effect; inconclusive = small, poorly fitted or top-dose-only effect, or another doubt; inactive = no such curve, though single readings can be large; an effect the other way counts as inactive or inconclusive. Unless noted, % is scaled to controls: 0 for no effect and ±100 for the full control effect.

SMILES	HT1080 IDH1KD tx	IL1B secr inh	DT40 TDP1 CPT	DT40 TDP1 no CPT	HT1080NT lethal	12-LOX inh
CCCCC(NC(C)=O)c1nc2ccccc2n1CCCC (stereo not drawn)	15%	-17	4.1µM*	2.1µM*	15%	-14%
O=C(c1ccco1)N1N=C(c2cccs2)CC1c1ccc(F)cc1 (stereo not drawn)	2%	25	-25%	-2%	2%	?
Cc1sc(=NC(=O)c2ccco2)n(C)c1-c1ccc(Cl)cc1	-1%	-16	12µM*	12µM*	-2%	11%
O=C(OCc1ccccc1)N1CCC2CC1c1ccc(N3CCN(Cc4ccccc4)CC3)cc12 (stereo not drawn)	/	/	/	/	/	3%
CC(C)CC(NC(N)=O)C(=O)NCc1ccc(C(F)(F)F)cc1 (stereo not drawn)	/	/	/	/	/	-4%
COc1cc(/C=C(/C#N)c2nc3ccccc3[nH]2)cc(Cl)c1OC(C)C	/	/	/	/	/	30%
CCN1C(=O)[C@H]2[C@@H](c3ccc(-c4ccc5c(c4)OCO5)cc3)N3CCC[C@@]3(C(=O)OC)[C@H]2C1=O	1%	-26	?	12µM*	6%	-11%
Cc1ccc(CNC(=O)CSc2ncc(C(=O)Nc3ccccc3)c(=O)n2C)cc1	11%	24	12µM*	15µM*	2%	6%
Cc1nc(SCC(=O)NCc2ccco2)[nH]c(=O)c1C	-20%	39	23µM*	-20%	?	4%
Cc1ccc(CNC(=O)[C@@]23CCCC[C@H]2N(C)C(=O)CC3)cc1	/	/	/	/	/	5%
O=C(Nc1ccccc1)N1CCOC(CN(C(=O)c2ccco2)C2CCCC2)C1 (stereo not drawn)	/	/	/	/	/	1%
CC(C)CCN1CCCC2(C1)C(=NC1CCCCC1)NC(=O)N2c1cc(F)cc(F)c1 (stereo not drawn)	/	/	/	/	/	-1%[6.33 µM]
COc1cc(NC(=O)c2ccc(-c3c(C)noc3C)c3ccoc23)cc(OC)c1OC	?	-14	13µM*	8.2µM*	-27%	4%
CCOc1ccc(NC(=O)c2ccccc2NC(=O)CNC2CCCC(C)C2C)cc1 (stereo not drawn)	0%	19	15µM*	7.3µM*	-7%	0%
O=C(CSCc1ccccc1Br)NNC(=S)NCc1ccco1	5%	-15	12%	4%	8%	45µM*
O=C(Nc1cccc2c(=O)[nH][nH]c(=O)c12)c1ccc([N+](=O)[O-])cc1	-7%	79	8.2µM*	-17%	1%	-12%
CC(=O)N1CC(C)Sc2ccc(S(=O)(=O)NCCc3ccc(C)cc3)cc21 (stereo not drawn)	-13%	-9	18µM*	7.3µM*	6%	0%
CCOc1ccc(S(=O)(=O)N2CCC(C(=O)Nc3ccccc3N3CCCC3)CC2)cc1	13%	?	?	21µM*	-9%	-10%
Nc1nc2c(s1)CCc1c-2cnn1-c1ccccc1	-12%	0	15µM*	13µM*	-8%	/
CCOc1ccc2c(n1)CCN(C(=O)NC1CCCC1)C2	/	/	/	/	/	16%
CC(C)(C)NC(=O)CN1C(=O)NC2(CCC(C(C)(C)C)CC2)C1=O (stereo not drawn)	/	/	/	/	/	-12%
CC(C)(C)c1ccc(C(=O)N2CCC(C(=O)NC3CC3)CC2)cc1	6%	19	-4%	-13%	0%	16%
CC(=O)C1=C(C)N(Cc2ccc(Cl)cc2)C(=S)NC1c1ccccc1 (stereo not drawn)	/	/	/	/	/	45µM*
COc1ccc(CNC(=S)NCc2ccc(F)cc2)cc1OC	-12%	30	-17%	-23%	-24%	-26%
CCc1nc(N)nc(N)c1-c1ccc(Cl)c([N+](=O)[O-])c1	0.18µM*	-1	0.18µM*	0.052µM*	?	0%
SMILES	HT1080 IDH1KD tx	IL1B secr inh	DT40 TDP1 CPT	DT40 TDP1 no CPT	HT1080NT lethal	12-LOX inh
O=C(Cc1ccc(F)cc1)Nc1ccccc1C(F)(F)F	/	/	/	/	/	-55%
CC(C)CC(=O)Nc1ccc(C(=O)NNC(=S)NC(=O)C2CCCCC2)cc1	?	29	15µM*	16µM*	7.9µM*	26%
C=C(C)C1Cc2c(C)nn(-c3nc(C)cc(C)n3)c2C1 (stereo not drawn)	-27%	-11	2.3µM*	4.6µM*	-10%	?
O=C(COc1ccccc1Cl)Nc1ccc(N2CCN(C(=O)c3ccccc3)CC2)cc1	?	-22	18µM*	15µM*	-26%	2%
Cc1ccc(Sc2ncccc2C(=O)NCC(c2ccc(F)cc2)N2CCOCC2)c(C)c1 (stereo not drawn)	-14%	-5	15µM*	?	0%	-1%
N=c1c(C(=O)NCCN2CCOCC2)cc2c(=O)n3ccccc3nc2n1CCc1ccccc1	12%	2	?	23µM*	21%	-26%
CCCN1C(=O)C2(C(C(=O)c3ccc(C)o3)=C(O)C(=O)N2CCN(C)C)c2ccccc21 (stereo not drawn)	/	/	/	/	/	-5%
CCC(=O)N1CCN(c2ccc(Cl)cc2NC(=O)c2cccc([N+](=O)[O-])c2)CC1	2%	30	?	?	2%	2%
O=C(Nc1nnc(-c2ccc3c(c2)OCCO3)o1)C1CCCCC1	1%	21	-28%	?	3%	3%
COc1ccccc1C(=O)N1CCCC(c2nc(-c3cc(OC)c(OC)c(OC)c3)no2)C1 (stereo not drawn)	18%	7	-18%	?	6%	10%
CCCc1cc(C(=O)OC)c(NC(=O)Cc2c(Cl)cccc2Cl)s1	/	/	/	/	/	20%
CCCn1c(=NC(=O)c2ccco2)c(C(=O)OCC)cc2c(=O)n3ccccc3nc21	0%	?	?	?	18%	-14%
CC1CCN(C(=O)C(=O)N2CCN(c3nc(-c4ccco4)c4c(c3C#N)CC(C)(C)OC4)CC2)CC1	/	/	/	/	/	14µM*
CC(C)CCOc1ccccc1C(N)=O	3%	19	-26%	?	-2%	0%

Screening data as filed in PubChem BioAssay.
